Shown are actives, neighbours in structure and some others; about 21% of the full set was active somewhere.
NS1 inh = qHTS Assay for Inhibitors of Influenza NS1 Protein Function. Potency, µM (series often up to 46.1 µM). AID 2326, 2010. 270,000 tested, 0.4% active; calls by dose curve; further: actives are rising curves; nearly all actives have a fitted effect of over 50% in size
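Compounds were scored for reversing the slow growth caused by influenza A NS1 in S. cerevisiae, measured by optical density at 600 nm. Assay medium contained 2% galactose at pH 6.0; NS1-free yeast of the same strain were the positive control.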
Giardia FBPA inh = qHTS Assay for Inhibitors of Fructose-1,6-bisphosphate Aldolase from Giardia Lamblia; 290,000 tested, 0.71% active; A8B2U2; purified Giardia FBPA; AID 2451, 2010; Potency, µM (highest dose often 59.6 µM), actives largely listed as inhibitors; further: nearly all actives have a fitted effect of over 55% in size
Target sequence (A8B2U2 whole entry, looked up): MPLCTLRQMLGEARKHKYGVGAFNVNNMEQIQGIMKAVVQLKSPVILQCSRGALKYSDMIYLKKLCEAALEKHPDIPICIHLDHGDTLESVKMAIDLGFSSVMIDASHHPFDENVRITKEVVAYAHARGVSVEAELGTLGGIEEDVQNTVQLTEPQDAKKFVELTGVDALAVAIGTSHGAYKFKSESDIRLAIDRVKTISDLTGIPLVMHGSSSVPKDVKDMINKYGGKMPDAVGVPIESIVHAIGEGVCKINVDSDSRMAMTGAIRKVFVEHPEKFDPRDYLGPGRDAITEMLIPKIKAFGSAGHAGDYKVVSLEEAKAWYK
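40 nM FBPA preincubated 10 min at RT with compound (up to 57.5 uM final), then substrate plus GAPDH/TPI/NAD/arsenate coupling and diaphorase/resazurin added. Fluorescence read after 20 min at RT, 525/598 nm.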
Pf growth 48h = Primary qHTS for delayed death inhibitors of the malarial parasite plastid, 48 hour incubation; P. falciparum luciferase growth in erythrocytes, 48 h; AID 504832, 2011; 310,000 tested, 5.9% active; Potency, µM (highest dose often 28.7 µM), actives largely listed as inhibitors
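Compounds are pin-transferred into medium, infected erythrocytes (2% hematocrit, 0.1% parasitemia final) are added, and plates sit one parasite generation at 37 C in 5% CO2. Detection reagent is then added and luminescence measured.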
Pf growth 96h = Primary qHTS for delayed death inhibitors of the malarial parasite plastid, 96 hour incubation; 320,000 tested, 6.9% active; P. falciparum luciferase reporter growth, 96 h; AID 504834, 2011; Potency, µM (titrated, usually from 28.7 µM), actives largely listed as inhibitors
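Infected RBCs, 2% Hct / 0.05% parasitemia final; luciferase-reporter P. falciparum; cpd 96 h, 37 C, 5% CO2; luciferase detection reagent; luminescence.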
Shiga toxin inh = A qHTS for Small Molecule Inhibitors of Shiga Toxin; Vero cells, Shiga toxin protein synthesis inhibition reporter; inhibition, % at 38.7 µM; 290,000 tested, 9.2% active; AID 2315, 2010; in the data active means inhibition mostly above about 28%, no sharp cut-off; inactive means mostly below about 43%
CHX counter = Cycloheximide Counterscreen for Small Molecule Inhibitors of Shiga Toxin; cell reporter, cycloheximide protein synthesis inhibition counterscreen; 300,000 tested, 12% active; AID 2314, 2010; max response, %; in the data active means max response mostly above about 13%, no sharp cut-off; inactive means mostly below about 14%; further: read at 38.3 µM for the half of the compounds with a filed dose
Flu NS1 inh = Assay for Inhibitors of Influenza NS1 Protein Function: Hit Validation. shares compounds with NS1 inh. influenza NS1 function cell assay, 15-point titration. activity change, negative = inhibition, % at 32.9 µM. 1,400 tested, under 10 active; calls by dose curve
A number is an active result; – = inactive; ? = inconclusive; · = no result shown; + = active, no number. Unless noted, the call rests on the fitted dose curve; in most records, active means well fitted curve in the direction sought with a large enough effect; inconclusive means small, poorly fitted or top-dose-only effect, or another doubt; inactive means no such curve, though single readings can be large; an effect the other way counts as inactive or inconclusive.

SMILES | NS1 inh | Giardia FBPA inh | Pf growth 48h | Pf growth 96h | Shiga toxin inh | CHX counter | Flu NS1 inh
CCC1(c2cccc(O)c2)CCCCN(C)C1 (stereo unspecified) | · | · | – | – | · | · | ·
CCOC(=O)C1CCCN(C(=O)Cn2sc3nc(C)cc(C)c3c2=O)C1 (stereo unspecified) | 5µM | – | · | – | – | – | ?
CN1CCN(c2nc(-c3cccs3)cc(C(F)(F)F)n2)CC1 | – | – | ? | – | – | – | ·
CCOc1ccc(C2N(c3ccc(Cl)cc3)C(=O)C3CCCN32)cc1OC (stereo unspecified) | 7.94µM | – | · | – | – | – | –
Cc1cc(C)cc(OCC(=O)NNC(=S)NC(=O)C2CC2)c1 | – | · | – | ? | – | – | ·
O=C(Nc1ccc(F)c(F)c1)c1ccccc1 | · | · | – | – | · | · | ·
Cc1cccc(NC(=O)Cn2c(=O)n(CCc3c[nH]c4ccccc34)c(=O)c3cccnc32)c1 | 3.98µM | – | ? | – | – | – | –
NS(=O)(=O)c1ccc(NCc2ccccc2OCc2ccccc2F)cc1 | – | · | – | – | – | – | ·
Cc1cc(C)c(C#N)c(OCC(=O)Nc2ccccc2)n1 | – | – | – | – | – | – | ·
Cc1nn(-c2ccccc2)c(Cl)c1/C=N/Nc1ccc(S(=O)(=O)Nc2ccccc2C(=O)O)cc1[N+](=O)[O-] | ? | – | ? | ? | – | – | ·
COc1ccc(C2NC(=O)NC(C)=C2C(=O)OC2CCC(C)CC2)cc1 (stereo unspecified) | ? | – | – | ? | – | – | –
COc1ccc(CN2CCN(S(=O)(=O)c3ccc(NC(C)=O)cc3)CC2)cc1 | ? | ? | ? | ? | – | – | –
CCCOc1ccc(/C(O)=C2\C(=O)C(=O)N(c3ccccn3)C2c2ccccc2F)cc1C (stereo unspecified) | ? | – | – | – | – | – | ·
COC(=O)[C@@]1(Cc2ccc(F)cc2)[C@H]2c3cc(C(=O)N4CCCC4)n(CCc4c[nH]c5ccc(OC)cc45)c3C[C@H]2CN1C(=O)c1ccccc1 | 13µM | – | ? | 1µM | – | – | –
Cc1ccc(C(=O)N2CCCC(N(C)Cc3ccccc3)C2)s1 (stereo unspecified) | – | · | – | – | – | – | ·
Cc1cc(C)c(OCCN2C(=O)NC(C)(C)C2=O)c(Cl)c1 | ? | – | · | ? | – | – | –
NC(Cc1cc(O)c(O)cc1O)C(=O)O (stereo unspecified) | 8.9µM | – | – | – | · | · | –
Cc1cc(C(=O)O)ccc1-n1c(C)cc(/C=C2\SC(=O)NC2=O)c1C | 11µM | ? | – | ? | – | – | –
Cc1ccc(C(=O)N2CCOCC2)cc1S(=O)(=O)N1CCOCC1 | – | – | – | ? | – | – | ·
COc1ccc(CCN(C(=S)Nc2ccccc2)C2CC(=O)N(c3ccccc3)C2=O)cc1 (stereo unspecified) | – | – | ? | ? | – | – | ·
Cc1nc2sc3c(c2c(=O)[nH]1)CCCCC3 | – | – | – | – | – | – | ·
O=C(OCn1nnc2ccccc2c1=O)c1ccc2ccccc2n1 | 16µM | – | – | – | – | – | –
Cc1nn(C)cc1/C=N\NC(=O)c1csc2c1CCCC2 | ? | – | – | – | 65 | 65 | –
CCN1C(=O)C(CC(=O)Nc2ccc(OC)cc2)N(CCc2ccccc2)C1=S (stereo unspecified) | · | – | ? | ? | – | – | ·
CN1CCc2c(sc3c2c(=O)n(-c2ccccc2)c2nnc(SCc4ccc(Cl)cc4)n32)C1 | 12.6µM | – | ? | · | – | – | –
CCc1[nH]c(=S)c(C#N)c(-c2ccccc2)c1C(=O)OC | 10µM | ? | – | – | – | – | –
CCCCc1nc(SCC(=O)Nc2cccc(Cl)c2)n[nH]1 | – | · | – | ? | – | – | ·
CCN1C(=O)c2cccc3c(NC(=O)c4ccccc4)ccc1c23 | – | ? | ? | ? | – | – | ·
O=C1CN(S(=O)(=O)c2cc(C(=O)O)ccc2Cl)c2ccccc2N1 | – | – | – | – | – | – | ·
